Experimental data taken from the supplement of paper PMC12632987.
Over roughly 1,800 sequences, “median log2 fold change of GCK-ALFA target abundance (FLAG IP / Myc IP barcode read proportion)” has its median near 0.14; the lowest 2% begin near -0.84. The sample as a whole holds a higher share of the lowest values than the screen did.

T1: TRAF2, Q12933
T1 chain: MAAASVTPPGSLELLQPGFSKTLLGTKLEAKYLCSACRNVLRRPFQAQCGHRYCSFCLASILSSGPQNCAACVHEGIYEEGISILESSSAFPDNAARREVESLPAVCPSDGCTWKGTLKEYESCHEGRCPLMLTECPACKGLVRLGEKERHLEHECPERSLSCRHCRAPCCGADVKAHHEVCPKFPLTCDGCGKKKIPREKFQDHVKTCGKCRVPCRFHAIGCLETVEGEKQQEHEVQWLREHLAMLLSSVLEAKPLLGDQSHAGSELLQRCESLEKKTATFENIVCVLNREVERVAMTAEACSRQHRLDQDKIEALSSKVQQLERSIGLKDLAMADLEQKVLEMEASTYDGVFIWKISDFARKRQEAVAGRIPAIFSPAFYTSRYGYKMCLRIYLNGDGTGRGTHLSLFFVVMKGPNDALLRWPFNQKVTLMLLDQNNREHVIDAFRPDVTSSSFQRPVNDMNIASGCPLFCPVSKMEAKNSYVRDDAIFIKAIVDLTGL

B1: traf2_out_17_162_1579 (protein)
chain: SELEEKLKELEEKLKELEKELKRFKEELKNLENKSKEELTDLLVEVSEARREALQLAEELKKLEKEIGEEKAKELIEKAEEIAEEFQRIANEIYKELLKK
B2: traf2_out_6_156_2416 (protein)
chain: MVEEILKEALEKVKELIKELAKAPESKKIQYISKIAGTAYRALQKLREAGASLEEIEEFAKRFLEETKKLAKEAGLPEDTINLLLSALQAVFDVAIAEAK
B3: traf2_out_6_3_2523 (protein)
chain: SEESLREDARRVLEGMGITTAEQLRRLVRAEVNAVRRLVSRPDTDEADLAGAESVLALAEAVVDVAAEELPDLTEEQVAELRALIEEARKLVEEKRAELA
B4: traf2_out_17_178_1720 (protein)
chain: SKEEYRKKISELTDKLIDLAEAAAARLLALARAEGTLSPEELAALEAARRRGSPNDTLALMRRVAPRLRSAAEAEALLADFEAQSKALAKEIAELYEKYE
B5: traf2_out_13_95_1103 (protein)
chain: SEETAKKIMEVADKMLDKVEELLEKLLEKAKKAGKLEEEIEKALHLARYQSINEAIHLLKELAKKYPEFKEELEETIKEIEALRKQAGKEVAKIIKEEKE
B6: traf2_out_13_95_1096 (protein)
chain: SKELAEKIMEIADKMLDEVEKLLEELLKEAKKAGKLEEEVTEALNLARYRSINEAIHLLEELAKKHPEFKELYEKTIKEIKEIIKEAGKEVAKLIKEEKE
B7: traf2_out_6_3_2524 (protein)
chain: SEESLRADARKILEGMGITTAEQLRTLVTAEVNAVRQLVSRPDTDRADLAGARSVLALSRAIVDVAAETLPDLTPEQVAALRALIAAAEELIAAREAELA
B8: traf2_out_16_104_1376 (protein)
chain: SAATDAAFQAIIARLEAIAERAQRLANELMKLYEKASPEEKEKISDALVEVSELRRRALAAAEAVRQAQAAGGDLAEAQATLAELEARLAEAEARVEELK
B9: traf2_out_11_169_872 (protein)
chain: KEAEKNRKLNDFALELNDEAKEKLKEFALKLAKELGLDVEEVKKIFEENKNKSLSAVAAALIKYFKEKGKEDAAAKIEKKYEELKEEINKKTSEKIKELE
B10: traf2_out_3_89_2287 (protein)
chain: SEEREKKIEELRRIIDRYLKGFEKSARRVAKEMLEEGYSLDTLEGVLNASKTALVEEIRRLAKERGLSEEDIKELVEEATKRLDEIVDKILEEAKKARAE
B11: traf2_out_19_16_1983 (protein)
chain: AEEEAERLLAEMRRHLDEALRLAEETVANLDKLSRDELMDRLVEISELVRRAQEALQRALELLADDPERRAAIRAEYDERLDRINRLMTKIVDRLLELLK
B12: traf2_out_11_79_931 (protein)
chain: SEKRKELEELIKKALKLVEELIKKLKEGNISEEEFAKTIEEILELLQRAMQLALELGLSDVLVLLSEARRHVLLSRTRNLEELEKAAKYLKEALKELEKE
B13: traf2_out_18_167_1826 (protein)
chain: SEEAEKKINELRDKLIEYSEIRRLALAAIEALRTDPAAAEAALAAVIAALEKVPEFRPDAERLKALPREELPAALEEIAERAQRKMNEIYKEIEEIKKKA
B14: traf2_out_6_3_2531 (protein)
chain: DRESLLADARKVLENMGITTAAELQRLVEAEVRAIRQLISRPDVDRADLAGARSVIALARAMVEVAAETLPDFTPEQQARLQALLAEAEELVRRREEELA
B15: traf2_out_20_3_2095 (protein)
chain: EELEKELEKALKEAAKLIKKAIALADPETAARLEALLKRLKAAEKLPLEDRLVALSAVRRELLALAEEARAAGREELAKLLEEAAEEVNRAMNLAYKIIE
B16: traf2_out_9_17_2611 (protein)
chain: SAEEEELKERLLEAIEEVLKELVEKGYITEEEAEEILKKVKELIEKGASPDEIIAEFLGMIASILLTKSNLSLPEANKIVGEAYRRLQERLEKIEKELAE
B17: traf2_out_16_104_1406 (protein)
chain: AAATQAAFDAIIAELNKIAEELGKIANKIYKKMETASPELKEKLTDALVDASELRRQALEAAVAAAQARATGGDLAAAQATLAELKKKAEEVKKKAEELF
B18: traf2_out_14_149_1255 (protein)
chain: SETEKKRKALEEARALMEEIAAILEAALAAGSTEVDRERLRALVEEARAILREQGFVLGHLLAIEEMLATTEEFTLADIEALLAEVRRAAESLAVLAEML
B19: traf2_out_6_3_2517 (protein)
chain: MEESIRKDARTVLENMGITTVEQLKKLVEANVNAVKKLVSRKDVDRADLAAANSVLNLTRAMVEVAAETLPDLTEEDVKEMNALIDEARELIEKKKKELE

Biological target: T1, TRAF2, Q12933
Experiment: median log2 fold change of GCK-ALFA target abundance (FLAG IP / Myc IP barcode read proportion) (log2 ratio); each designed protein is fused to an ALFA-tag nanobody in HEK293 cells to bring the named protein to FLAG-tagged glucokinase (GCK); Myc marks an untargeted standard; higher = target protein stabilised (more abundant)
Settings: target protein: 3xFLAG-MCP-GCK-ALFA reporter; HEK293 landing pad (RPLP)
How it was run: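 Binders fused to an ALFA nanobody were recombined as a library into HEK293 landing-pad cells, which were induced with 2 μg mL^−1 doxycycline and then transfected to express a FLAG-tagged target and a Myc-tagged standard. After 48 h, circular RNA barcodes recovered by anti-FLAG and anti-Myc immunoprecipitation of lysates were reverse transcribed, amplified and sequenced. Each binder's target abundance is the median log2 ratio of FLAG to Myc barcode read proportions, from barcodes present at ≥10^−7 in both replicates, binders carrying ≥3 barcodes per replicate, a 10^−6 pseudocount and pooled replicates.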

Row | Binder | median log2 fold change
1 | B1 | 0.462
2 | B2 | -0.0768
3 | B3 | -0.222
4 | B4 | 0.2
5 | B5 | -1.3
6 | B6 | -0.702
7 | B7 | -0.125
8 | B8 | 0.417
9 | B9 | 0.289
10 | B10 | -0.239
11 | B11 | -0.215
12 | B12 | 0.265
13 | B13 | 0.154
14 | B14 | -0.925
15 | B15 | -0.0878
16 | B16 | 0.0354
17 | B17 | 0.196
18 | B18 | -0.105
19 | B19 | -1.1
